# Source: PubChem (National Center for Advancing Translational Sciences (NCATS))
# An excerpt weighted towards active compounds, which were near 8% of everything screened.
# HT1080 IDH1KD tx: qHTS for induction of synthetic lethality in tumor cells producing 2HG: qHTS for the HT-1080-IDH1KD cell line | HT-1080 IDH1 knockdown viability, ATP luminescence, 48 h | Potency, µM (top dose mostly 46.1 µM), inactives show top-dose activity, negative = toxicity, most hits filed as cytotoxic | actives 2% (n = 360,000) | AID 686971, 2013;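 note: 0% = DMSO wells and -100% = cell-free medium wells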
#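 In this qHTS, HT-1080 cells depleted of IDH1 are exposed for 48 h at 37 °C to compound titrations. Toxicity is scored from CellTiter-Glo luminescence, with DMSO as full viability and medium alone as none.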
# HT1080-NT tox: qHTS for induction of synthetic lethality in tumor cells producing 2HG: qHTS for the HT-1080-NT fibrosarcoma cell line; HT-1080-NT fibrosarcoma viability, CellTiter-Glo ATP luminescence, 48 h; Potency, µM (titrated, usually from 46.1 µM), inactives show top-dose activity, negative = less viability, hits mostly cytotoxic; actives 1.6% (n = 360,000); AID 686970, 2013;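 note: NT is the 2HG producing partner of a matched IDH1 knockdown line; 0% = DMSO-treated cells and -100% = media-only wells without cells; nearly all actives have a fitted effect of over 55% in size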
#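 750 cells/well, RPMI + 5% FBS; 2 h settle, compound pin-transfer, 48 h at 37 degrees C. CellTiter-Glo 10 min RT, luminescence. Normalized to DMSO and media-only wells.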
# KB-V1 cytotox: qHTS assay for MDR1-selective chemotherapeutics: Primary screen using the drug-selected MDR subline cells KB-V1 | KB-V1 MDR cells viability, CellTiter-Glo, 72 h | Potency, µM (titrated, usually from 46.1 µM), most hits filed as cytotoxic | actives 3.4% (n = 400,000); note: % is set by controls: 0 for no effect and ±100 for the full control effect; nearly all actives have a fitted effect of over 60% in size
#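 Readout: CellTiter-Glo luminescence, 10 min after addition. Cells: KB-V1 MDR subline, 72 h at 37 degrees C with compound. Analysis: corrected, normalized data fitted to concentration-effect curves.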
# MCF10A rerep: A quantitative high throughput screen for small molecules that induce DNA re-replication in MCF 10a normal breast cells. MCF 10A DNA re-replication, Hoechst nuclear intensity, 48 h. Potency, µM (titrated, usually from 46.1 µM), for inactives: top-dose activity, positive = re-replication, usual class: activators. actives 2.9% (n = 350,000); note: % of control where 0% means no effect; nearly all actives have a fitted effect of over 50% in size
# KB-3-1 cytotox: qHTS assay for MDR1-selective chemotherapeutics: Primary screen using the parental adenocarcinoma cell KB-3-1. KB-3-1 viability, CellTiter-Glo ATP luminescence, 72 h. Potency, µM (doses to about 46.1 µM), most hits filed as cytotoxic. actives 1.4% (n = 400,000). AID 1347075, 2019; note: % is set by controls: 0 for no effect and ±100 for the full control effect; nearly all actives have a fitted effect of over 60% in size
#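 Viability of parental KB-3-1 cells, measured by CellTiter-Glo luminescence, followed a 72 h incubation at 37 °C with pinned compounds in phenol-red-free DMEM containing 10% FBS.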
# SW480 rereplic: A quantitative high throughput screen for small molecules that induce DNA re-replication in SW480 colon adenocarcinoma cells; SW480 DNA re-replication, Hoechst DNA content imaging, 48 h; Potency, µM (doses to about 46.1 µM), inactives show at the highest dose re-replication activation, most hits filed as activators; AID 624297, 2012; actives 1.8% (n = 340,000); note: % of control where 0% means no effect; nearly all actives have a fitted effect of over 55% in size
#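 Per well, 250 cells were exposed to pinned compound for 48 hr. Nuclear DNA was visualised with Hoechst (40 min, 37 C) and total object intensity recorded by fluorescence scanning.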
# Starred values were filed as active, the others as inactive; i = inactive; ? = inconclusive; / = no result shown. Calls come from the whole dose curve; as a rule, active = well fitted curve in the direction sought with a large enough effect; inconclusive = small, poorly fitted or top-dose-only effect, or another doubt; inactive = no such curve, though single readings can be large; an effect the other way counts as inactive or inconclusive. Potency is the fitted concentration of half-maximal effect.
SMILES,HT1080 IDH1KD tx,HT1080-NT tox,KB-V1 cytotox,MCF10A rerep,KB-3-1 cytotox,SW480 rereplic
CCCCCCCCCCCCCCCCn1cc[n+](CC(C)=O)c1,-16%,?,i,15µM*,8.2µM*,-35%
O=C(Nc1ccccc1N1CCN(C(=O)c2ccc(Cl)cc2)CC1)c1ccc([N+](=O)[O-])o1,?,?,?,?,21µM*,16µM*
COc1ccc(-n2cc(CN(C)C(C)c3ccncn3)c(-c3cccc(F)c3)n2)cc1 (configuration not stated),-21%,-17%,?,13µM*,i,7%
CC1Cc2ccccc2N1S(=O)(=O)c1cnc(Cl)c(Cl)c1 (configuration not stated),2%,-3%,i,15µM*,i,-5%
Cc1ccc(-n2c(=O)c3c(c4cc(C)ccc4n3C)n(CC(=O)Nc3cc(C)cc(C)c3)c2=O)cc1,/,/,i,/,i,/
O=c1[nH]c(/C(Cl)=C/c2cc(Cl)ccc2O)nc2cc(Cl)ccc12,-2%,-1%,15µM*,15µM*,?,26%
O=c1cc(O)c(-c2ccc(Cl)cc2)c(Cl)[nH]1,-4%,-5%,i,-10%,i,-9%
Cc1cccc(NC(=O)c2onc3c2CCCC3)n1,?,-28%,13µM*,4%,?,-9%
FC(F)(F)c1cccc(N2CCN(C(=S)NC3CCCCC3)CC2)c1,?,-27%,21µM*,13%,?,/
COC(=O)CCC[N+](C)(C)C,/,/,/,-3%,/,2%
COc1ccccc1NC(=O)COc1ccc(/C=N/NC(=O)CSCc2ccc(Cl)cc2)cc1,14%,11%,5.2µM*,-5%,i,18%
COC(=O)NC(=S)Nc1ccc(Oc2ccc(Cl)cc2)c(Cl)c1,-22%,?,i,-4%,i,0%
O=C(CCCOc1ccc(Cl)cc1Cl)N/N=C/c1ccccc1,-4%,-3%,?,?,i,1.6µM*
O=C(COc1ccccc1Cl)N(Cc1cccc(F)c1)C1CCS(=O)(=O)C1 (configuration not stated),/,/,i,/,i,/
CSc1ccccc1NC(=O)CN1c2ccccc2CC1C (configuration not stated),-11%,-4%,i,?,i,8.2µM*
O=c1[nH]c(=O)n(-c2ccc(F)cc2)c2c1C(C(F)(F)F)(C(F)(F)F)N=C(c1ccc(F)cc1)N2,18µM*,15µM*,?,?,i,?
CC1(C)CC(=O)c2cc(C(=O)NCCc3ccccc3)c(=O)[nH]c2C1,/,/,i,/,?,/
Cc1ccc(OCc2nnc(SCc3ccc(C#N)cc3)n2-c2ccc(C)cc2)cc1,11µM*,?,i,?,i,8%
CCCCCCn1c(N2CCN(c3ccccc3)CC2)nc2c1c(=O)[nH]c(=O)n2C,?,-16%,?,13%,?,3%
CCOc1ccc(NC(=O)CN2C(C(=O)OC)=C(c3ccccc3)c3cc(Cl)ccc3S2(=O)=O)cc1,/,/,i,/,i,/
COCCNC(=O)C1(C)Cc2c(-c3cccc(C(F)(F)F)c3)ccnc2O1 (configuration not stated),21µM*,?,i,/,?,/
O=C(c1cc(C(=O)NCCc2ccccc2)c(=O)n(CCc2ccccc2)c1)c1cc(Cl)ccc1O,?,-15%,2.3µM*,12%,?,8%
COc1ccc(C2=NS(=O)(=O)N(C)C(C(=O)N3CCOCC3)=C2)cc1OC,0%,-6%,i,2%,i,-3%
